Assay outcomes as filed in PubChem.
DRD3 antagonist – qHTS of D3 Dopamine Receptor Antagonist: qHTS. max response, negative = inhibition, %. actives 2.5% (n = 360,000). D3R cells, DiscoveRx beta-arrestin luminescence, antagonist mode; active compounds read low; in the data active = max response below about -50%; inconclusive = no clear call, values can overlap the other calls; note: % is set by controls: 0 for no effect and ±100 for the full control effect
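Cells plated overnight at 1500 cells/well, then exposed to library compounds with dopamine controls for 90 minutes at 37 degrees C. DiscoveRx reagent added for 30–60 minutes at room temperature; luminescence read, quantitative HTS format.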
D1 antagonist – Antagonist of Human D 1 Dopamine Receptor: qHTS; HEK293 TREx D1 cells, calcium flux, dopamine EC80; active compounds read low; activity change, negative = inhibition, % at 10 µM; AID 504652, 2011; actives 3.2% (n = 360,000); D(1A) dopamine receptor (Homo sapiens), P21728; in the data active = activity change below about -30%; note: % is set by controls: 0 for no effect and ±100 for the full control effect
Target sequence (P21728 whole entry, looked up): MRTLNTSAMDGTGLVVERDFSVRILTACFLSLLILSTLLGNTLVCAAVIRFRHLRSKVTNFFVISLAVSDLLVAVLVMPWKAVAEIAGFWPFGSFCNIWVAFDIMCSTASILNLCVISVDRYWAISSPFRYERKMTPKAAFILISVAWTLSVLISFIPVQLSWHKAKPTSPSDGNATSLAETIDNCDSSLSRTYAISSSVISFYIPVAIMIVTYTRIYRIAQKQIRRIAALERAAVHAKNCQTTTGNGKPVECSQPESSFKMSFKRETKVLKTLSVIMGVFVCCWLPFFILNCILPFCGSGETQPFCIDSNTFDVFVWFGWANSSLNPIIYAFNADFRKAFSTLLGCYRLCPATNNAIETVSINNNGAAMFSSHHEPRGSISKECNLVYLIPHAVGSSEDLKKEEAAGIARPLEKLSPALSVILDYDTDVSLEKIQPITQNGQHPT
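Inducible Hek293 Trex D1 cells (tetracycline, overnight, 30 C). Calcium dye 30–90 min RT. Antagonist mode: EC80 dopamine added after 180 s compound read.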
DRD3 agonist – qHTS of D3 Dopamine Receptor Agonist: qHTS; D(3) dopamine receptor (Homo sapiens), P35462; D3R DiscoveRx beta-arrestin cells, luminescence, 90 min; max activation, %; actives 0.58% (n = 410,000); in the data active = max activation above about 30%; note: 0% is about no effect
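Agonist-mode cell screen: cells plated at 1500/well and incubated overnight at 37 °C, then exposed to library compounds for 90 min at 37 °C. Detection reagent was added for 30–60 min at room temperature, and luminescence was read.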
D1 potentiator – Potentiators of Human D1 Dopamine Receptor: qHTS. D(1A) dopamine receptor (Homo sapiens), P21728. HEK293 TREx D1 cells, calcium flux, dopamine EC20 potentiation. potentiation, % at 10 µM. actives 0.036% (n = 360,000); in the data active = potentiation above about 30%; note: 0% is about no effect
D1 ag – Allosteric Agonists of the Human D1 Dopamine Receptor: qHTS. D(1A) dopamine receptor (Homo sapiens), P21728. HEK293 T-REx D1 cells, calcium flux, agonist mode. activation, % at 2 µM. actives 1% (n = 360,000); in the data active = activation above about 30%; note: 0% is about no effect
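Inducible HEK293 T-REx D1 cells, force-coupled to calcium signalling, were plated at 4000 cells/well with tetracycline and held overnight at 30 C. After no-wash calcium dye loading, compound-evoked calcium rise over 180 s flagged agonists.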
The depositor's hits bear a star; ? = inconclusive; . = not tested or not shown; ! = repeats disagree. In the library only some 6% were active in any assay of this set; here they are far more common.

SMILES	DRD3 antagonist	D1 antagonist	DRD3 agonist	D1 potentiator	D1 ag
O=S1(=O)Nc2c(ccc3cccnc23)-c2ccccc21	-137*	-22	-38	8	3
Cc1c(C(=O)NCc2ccc(F)cc2)sc2nc(-c3ccc(F)cc3)cn12	.	-50*	-7	-5	4
C=CCOC(=O)C1=C(C)NC(=O)NC1/C=C/c1ccccc1 (configuration not stated)	-25	-31*	2	-4	1
CNc1nc(-c2ccc3c(c2)CCN3C(=O)CC(C)(C)C)c(C)s1	-5	-35*	-1	2	3
Cc1ccccc1-c1nc(Cc2ccccc2)no1	-53*	8	4	0	-2
N#Cc1ccccc1COC(=O)c1ccc2c(c1)OCCO2	0	-11	-3	-1	4
Cc1cc(C)cc(NS(=O)(=O)c2c(C)nc3scc(C)n3c2=O)c1	.	2	4	-3	9
CCN(CC)S(=O)(=O)c1cccc(-c2n[nH]c(=S)n2/N=C/c2ccc(OC(F)F)cc2)c1	0	-83*	-12	-9	1
COC(=O)c1cccc(OCCCN2CCC(C(O)(c3ccccc3)c3ccccc3)CC2)c1	-93*	.	-14	.	.
COc1ccc(C(=O)/C=C/c2ccc(O)cc2)c2c1CC(O)C(C)(C)O2 (configuration not stated)	-16	.	-25	.	.
Cc1ccc2c(c1)C(=O)C(=O)N2c1ccc(Cl)cc1	-55*	.	-56	.	.
Cc1ccc(-n2nc(C(=O)NC(C)C)c(=O)n(C)c2=O)cc1	.	-5	-7	-1	-1
O=C(CCC(=O)N1CCN(c2ccccc2F)CC1)N1CCN(c2ccccc2)CC1	7	-61*	2	-3	9
O=c1c2cc(N3CCOCC3)ccc2[nH]c(=S)n1CCCN1CCCCC1	0	0	-3	-6	-3
O=C(Nc1cccc(Cl)c1)Nc1cc(S(=O)(=O)N2CCCCC2)ccc1Cl	-11	-23	-7	-7	9
CCOc1cc(CNCC(C)C)cc(Cl)c1OCc1ccccc1	8	9	-3	18	47*
CC(C)(C)OC(=O)NCCc1nnc(SCc2ccccc2Cl)o1	-12	-30*	-2	-5	5
COc1ccc(C(=O)N/N=C/c2sc3ccccc3c2O)cc1	-51*	3	-17	-2	23
CCCCCCC(=O)O[C@H]1CC[C@H]2[C@@H]3CCc4cc(O)ccc4[C@H]3CC[C@]12C	.	.	-3	.	.
COCCc1nn2c(=O)cc(COC(=O)c3ccc(Br)cc3)nc2s1	.	-4	-13	-7	8
COc1ccc(CCN2CCC(CNC(=O)c3cnn(-c4ccccc4)c3C3CCN(C(=O)OC(C)(C)C)CC3)CC2)cc1	.	-4	-21	-6	38*
CC(C)Nc1ncnc2c1ncn2[C@H]1CN(Cc2ccco2)C[C@@H](CO)O1	17	.	-1	.	.
CNCCC(Oc1ccc(C(F)(F)F)cc1)c1ccccc1 (configuration not stated)	.	.	.	.	62*
CC(C)(C)OC(=O)CC(=O)NNC(=O)c1cc2ccccc2[nH]1	.	12	.	2	2
Cn1nccc1NC(=O)Nc1cccc(Cl)c1Cl	-3	-33*	5	-15	4
SMILES	DRD3 antagonist	D1 antagonist	DRD3 agonist	D1 potentiator	D1 ag
COc1cc(/C=C/C(=O)OCC(=O)Nc2ccc3[nH]c(=O)[nH]c3c2)ccc1OC(F)F	24	.	0	.	.
Cn1cnc(S(=O)(=O)N2CCN(c3cccc(Cl)c3)CC2)c1	5	-8	2	1	-2
Cc1ccc2oc(-c3ccccc3)c(C(=O)O)c(=O)c2c1	-53*	-25	-2	-1	2
Cc1cc2c(s1)c1cnn(Cc3ccc(Br)cc3F)c(=O)c1n2C	.	-17	.	-5	2
CCNC(=O)C1(C)CCN(C(=O)c2c(F)ccc(C)c2F)C1 (configuration not stated)	13	.	4	.	.
c1ccc(Nc2ccnc(Nc3ccccc3)n2)cc1	2	-34*	5	-9	2
CC1Nc2ncnc(N3CCN(c4ccccc4)CC3)c2N(Cc2ccc(Cl)cc2)C1=O (configuration not stated)	-166*	-12	-81	-1	1
CCc1[nH]nc(C(=O)N/N=C/c2ccncc2)c1C	-17	4	-1	-1	3
COC(=O)c1ccccc1NC(=O)c1cc(C)nc2c1c(C)nn2-c1ccc(C)cc1	.	-9	13	-3	3
COc1ccc(N2CCN(CC(O)COc3ccccc3C(C)(C)C)CC2)cc1 (configuration not stated)	.	15	-26	-4	3
Cc1ccccc1CNC(=O)CCCn1c(=O)c2cccn2c2ccccc21	.	2	4	-4	4
COc1cc(C(=O)NCCc2csc(-c3ccc(Cl)cc3)n2)cc(OC)c1OC	.	-6	41*	-3	4
CC(C)(CN1CCNCC1)NS(=O)(=O)c1ccc(Cl)cc1	-95*	-3	-23	5	9
COC(=O)c1[nH]c2ccc(F)cc2c1NS(=O)(=O)c1ccc(F)c(C)c1	-23	-16	1	-12	0
O=C(CN1C(=O)NC2(CCc3ccccc32)C1=O)c1ccc2c(c1)OCCO2 (configuration not stated)	14	2	3	1	4
OCCN1CCN(Cc2ccc3ccccc3c2)CC1	-16	1	-15	-1	6
CCOC(=O)N1CCN(C(=O)CSCC(=O)Nc2nc(-c3ccc(OC)cc3)cs2)CC1	6	-14	-13	2	1
Cc1cc2c(s1)c1cnn(Cc3ccc4ccccc4c3)c(=O)c1n2C	.	-2	.	-5	4
Cc1c(C(=O)NCc2ccc(C(C)C)cc2)sc(=O)n1Cc1ccc(S(=O)(=O)N(C)C)cc1	65	.	7	.	.
COc1ccc(Br)cc1CN(C)CC(=O)Nc1ccccc1Cl	51	-8	1	-2	4
O=C(c1ccccc1F)N1CCCc2ccccc21	6	5	-3	-1	0
Brc1ccccc1OCCNCc1ccccc1	-71*	-75*	4	-16	13
